Screens from PubChem.
A selection: hits, their analogues and other compounds. The true share with any hit is near 17%.
HT1080 IDH1KD tx: qHTS for induction of synthetic lethality in tumor cells producing 2HG: qHTS for the HT-1080-IDH1KD cell line; HT-1080 IDH1 knockdown viability, ATP luminescence, 48 h; Potency, µM (series often up to 46.1 µM), actives largely listed as cytotoxic; actives 2% (n = 360,000)
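Luminescent ATP read-out (CellTiter-Glo, 10 min at room temperature) after 48 h compound exposure at 37 °C gave viability of IDH1-knockdown HT-1080 cells. Activity was normalised to DMSO and cell-free wells, then fitted as concentration-response curves.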
TGFb SMAD3 inh: qHTS for Inhibitors of TGF-b | HepG2 CAGA-GFP TGF-b/SMAD3 reporter, GFP fluorescence, 18 h; TGF-beta stimulated, 500 pg/mL final | Potency, µM (series often up to 46.1 µM), actives largely listed as inhibitors | actives 1.2% (n = 410,000) | AID 588855, 2011; further: nearly all actives have a fitted effect of over 65% in size
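Read-out: total well GFP (ex488/em500-530) summed from mean per-cell fluorescence. Cells: HEPG2 CAGA-GFP, 1% FBS DMEM, 18 h at 37 degrees C with 500 pg/mL final TGF-beta. Unstimulated wells served as the full-inhibition control; stimulated DMSO wells = 0%.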
DT40 TDP1 CPT: qHTS for Inhibitors of human tyrosyl-DNA phosphodiesterase 1 (TDP1): qHTS in cells in presence of CPT; chicken DT40 Tdp1-/-;hTDP1 cells + 20 nM CPT, ATP luminescence, 48 h; Potency, µM (series often up to 46.2 µM), most hits filed as inhibitors; actives 12% (n = 420,000); AID 686979, 2013; further: nearly all actives have a fitted effect of over 55% in size
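Chicken DT40 Tdp1-/- cells stably complemented with human TDP1 were seeded at 400 cells/well in medium containing 20 nM camptothecin, exposed to pin-transferred compounds, and grown at 37 °C for at least 48 hr. Viability was read as ATP luminescence.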
DT40 TDP1 no CPT: qHTS for Inhibitors of human tyrosyl-DNA phosphodiesterase 1 (TDP1): qHTS in cells in absence of CPT | DT40 Tdp1-/- hTDP1 cells, no CPT, ATP luminescence, 48 h | Potency, µM (doses to about 46.2 µM), most hits filed as inhibitors | actives 15% (n = 420,000) | AID 686978, 2013; further: nearly all actives have a fitted effect of over 55% in size
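Stably hTDP1-transfected Tdp1-null chicken DT40 cells were treated with library compounds minus camptothecin and grown for at least 48 hr at 37 °C, after which cellular ATP was quantified by luminescence.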
HepG2 viability: qHTS for Inhibitors of TGF-b: Cytotox Counterscreen | HepG2 CAGA-GFP viability, ATP luminescence, 18 h | Potency, µM (doses to about 46.1 µM), hits mostly cytotoxic | actives 0.76% (n = 410,000) | AID 588856, 2011
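CellTiter-Glo luminescence gave cytotoxicity after 18 hours at 37 degrees C. The cells were HepG2 CAGA-GFP in 1% FBS DMEM, stimulated with 500 pg/mL TGF-beta after compound addition. %Activity was normalised to no-cell wells (complete cell-killing) and DMSO (no toxicity), and curves were fitted and classified.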
HT1080NT lethal: qHTS for induction of synthetic lethality in tumor cells producing 2HG: qHTS for the HT-1080-NT fibrosarcoma cell line; HT-1080-NT fibrosarcoma viability, CellTiter-Glo ATP luminescence, 48 h; Potency, µM (series often up to 46.1 µM), usual class: cytotoxic; actives 1.6% (n = 360,000);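 further: NT is the 2HG producing partner of a matched IDH1 knockdown line; nearly all actives have a fitted effect of over 55% in size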
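750 cells/well, RPMI + 5% FBS; 2 h settle, compound pin-transfer, 48 h at 37 degrees C. CellTiter-Glo 10 min RT, luminescence. Normalized to DMSO and media-only wells.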
Hits are given with their value; 0 = inactive; ? = inconclusive; - = not tested or not shown; [ ] = another dose, or the depositor's remark. The call rests on the fitted dose curve; in most records, active means well fitted curve in the direction sought with a large enough effect; inconclusive means small, poorly fitted or top-dose-only effect, or another doubt; inactive means no such curve, though single readings can be large; an effect the other way counts as inactive or inconclusive.

SMILES	HT1080 IDH1KD tx	TGFb SMAD3 inh	DT40 TDP1 CPT	DT40 TDP1 no CPT	HepG2 viability	HT1080NT lethal
Cc1cccc(-c2c3c(=O)n(C)c(=O)n(C)c3c3cnc4ccccc4n23)c1	-	0	0	?	0	-
Cc1ccc2cc(CN(C(=O)c3ccco3)c3cccc(C)c3C)c(=O)[nH]c2c1	0	0	0	?	0	0
COc1ccc(CN2CCCC(c3nc(C)ncc3-c3ccc(F)cc3)C2)c(OC)c1OC (stereo not drawn)	-	-	11.6µM	?	-	-
COc1ccc(Nc2nc(-c3cc4cccc(OC)c4oc3=O)cs2)cc1	0	0	?	21µM	0	0
Cc1ccc(NC(=O)Cn2cnc(C(=O)Nc3ccc(C)c(C)c3)n2)cc1C	0	0	0	0	0	0
Cc1c(C(=O)NC2CCCC2)sc2ncnc(NCCN(C)C)c12	-	-	0[9.04 µM]	0	-	-
COc1ccc(Cl)cc1NC(=O)CSc1nnc(Cc2cccn2C)n1-c1ccc(F)cc1	0	0	26µM	?	0	?
Cc1c(C(=O)NCc2cccc([N+](=O)[O-])c2)sc(=O)n1Cc1ccccc1F	0	0	?	?	0	0
NS(=O)(=O)c1cccc(NC(=O)c2cncc(Br)c2)c1	0	0	0	0	0	0
CCOC(=O)CN1C(=O)/C(=C/c2ccccc2Br)Oc2ccccc21	0	0	?	?	0	0
CC(C)(C)c1ccc(OCCC(=O)OCC(=O)Nc2ccc(N3CCOCC3)cc2)cc1	0	0	?	?	0	0
CCOC(=O)N1CCc2c(sc3c2c(=O)n(Cc2ccccc2)c(=O)n3CC(=O)Nc2ccc(F)cc2)C1	-	0	5.8µM	10.3µM	0	-
Cc1ccc(NC(=O)CN2C(=O)CCSc3ccc(S(=O)(=O)N4CCCC4)cc32)cc1C	0	?	?	?	0	0
CCOC(=O)C1CCCN(Cc2ccccc2OCC)C1 (stereo not drawn)	0	0	0	0	0	0[9.24 µM]
CS(=O)(=O)N(CC(=O)N/N=C/c1cccs1)c1cccc(Cl)c1Cl	0	0	0	0	0	0
Cc1ccc(C(=O)C2CCN(C(=S)NCC3CCCO3)CC2)cc1 (stereo not drawn)	0	0	14.6µM	10.3µM	0	0
Clc1cccc(CN2CCC3CC2c2cc(N4CCCCC4)ccc23)c1 (stereo not drawn)	0	0	0	?	0	0
CCOC(=O)C1=CCC(c2ccc(C#N)cc2)N(S(=O)(=O)c2ccc(C)cc2)C1 (stereo not drawn)	?	0	18µM	16µM	0	0
CC12CC3CC(C)(C1)CC(C(=O)N1CCN(C(=O)c4ccco4)CC1)(C3)C2	0	0	?	?	0	0
O=C(Nc1ccc(Cl)c(C(F)(F)F)c1)C1Cc2c(-c3ccccc3)ccnc2O1 (stereo not drawn)	?	14.1µM	?	?	11.2µM	?
CCCN1CCc2c(sc3nc(SCC)n(-c4ccc(OC)cc4)c(=O)c23)C1	0	0	?	13µM	0	0
Cc1cc(C)cc(-n2c(O)c(C=NC3CCS(=O)(=O)C3)c3ccccc3c2=O)c1 (stereo not drawn)	?	0	16µM	?	0	0
COC(=O)c1ccc(NC(=O)CN2C(=O)CCc3cc(S(=O)(=O)N4CCCCC4)ccc32)cc1	-	?	0	0	0	-
CSc1ccc(/C=C/C(=O)c2c(O)cc(C)oc2=O)cc1	0	0	0	?	0	0
C=CCc1cc(Cl)ccc1OCCOCCNC(C)CC (stereo not drawn)	?	0	?	?	0	16µM
SMILES	HT1080 IDH1KD tx	TGFb SMAD3 inh	DT40 TDP1 CPT	DT40 TDP1 no CPT	HepG2 viability	HT1080NT lethal
Cc1nc2ccc(C(=O)N(C)Cc3ccco3)cn2c1N(C)CC1CCCCC1	?	?	18µM	13µM	0	0
C=C(C)C(COc1c2occc2cc2ccc(=O)oc12)OC(C)(C)C(O)COc1c2occc2cc2ccc(=O)oc12 (stereo not drawn)	0	0	13µM	15µM	0	0
CC(C)C[C@@H](CN1CCC[C@H]1CN1C(=O)C(=O)NC[C@@H]1Cc1ccc(O)cc1)N1C[C@H](Cc2ccc(O)cc2)N(CCc2ccccc2)C(=O)C1=O	0	-	0	0	-	0
CCCc1cc(NCCCn2ccnc2)n2nc(C)c(-c3ccccc3)c2n1	13µM	0	?	?	0	?
Cc1nn(CCCC(=O)NCc2ccccc2)c(=O)c2cc3sccc3n12	-	?	0	0	0	-
CCCOc1ccc(C2c3c(-c4ccccc4O)n[nH]c3C(=O)N2CCc2ccccc2)cc1OCC (stereo not drawn)	-	11µM	12µM	13µM	11µM	-
O=C(NCCC1CCCCN1S(=O)(=O)c1ccc(F)cc1)C(=O)NCc1cccnc1 (stereo not drawn)	0	0	0	0	0	0
O=C(NCC(c1cccnc1)N1CCOCC1)C(=O)Nc1ccc(F)cc1 (stereo not drawn)	-	0	0	0	0	-
COc1ccc(OC)c(N(CC(=O)NCc2ccccc2)S(=O)(=O)c2ccccc2)c1	-	0	11.6µM	?	0	-
CCOC(=O)[C@]12CCC=C1N(Cc1ccccc1)C(=O)[C@H](CC(=O)NCCCN1CCCC1=O)C2	0	-	0	0	-	0
CCOc1ccccc1C(=O)N(Cc1cc(OC)c(OC)c(OC)c1)C1CCS(=O)(=O)C1 (stereo not drawn)	-	0	0	0	0	-
COC(=O)c1ccc(S(=O)(=O)N(C2CCCCC2)C2CCCCC2)n1C	0	0	?	23µM	0	0
c1ccc(C[n+]2cccc(-c3ccccc3)c2)cc1	0	0	8.2µM	8.2µM	0	0
O=C1C=C(Nc2ccccc2O)c2ccccc2C1=O	?	1.8µM	3.7µM	3.3µM	2.5µM	?
O=C(C[n+]1cccc2cc(Cl)ccc21)c1ccc2ccccc2c1	-	0	5µM	4µM	0	-
